# Results from PubChem BioAssay (NCI).
# The panel holds about 83,000 compounds, 20% with a hit somewhere; the sample as a whole holds those more often.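 Single-concentration screen, 48 h exposure, 96-well plates. Endpoint: percent growth. Below 10 = active.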 Active and inactive are the calls of the source.
# System: HOP-92 NSCLC
# Assay: NCI-60 one-dose screen, 48 h (100 = growth as untreated, 0 = no growth, -100 = all killed)
# Conditions: 10 µM unless noted
row,Compound,growth
1,O=C(CCCCCCN1CC(=O)N2[C@H](c3ccc(Br)cc3)c3[nH]c4ccccc4c3C[C@@H]2C1=O)NO,31.3% (inactive)
2,NNCCc1ccc(NC(=O)CCCc2ccc(C(=O)Nc3ccccc3N)cc2)cc1,31.2% (inactive)
3,Cc1cccc[n+]1C1c2ccccc2-c2ccccc21,68.9% (inactive)
4,CN(C)S(=O)(=O)Oc1ccc(-c2sc3cc(OS(=O)(=O)N(C)C)ccc3c2C(=O)c2ccc(OCCN3CCCCC3)cc2)cc1,28.5% (inactive)

# System: NCI-H522 lung
# Assay: as above
# Conditions: 10 µM unless noted
row,Compound,growth
1,C[C@@H]1O[C@@H](O[C@@H]2C[C@H](c3ccc4c(c3O)C(=O)C3=C(C4=O)[C@@]4(O)C(=O)C[C@](C)(O)C[C@@]4(O)C=C3)O[C@H](C)[C@H]2O)CC[C@@H]1O[C@H]1C[C@@H](O)[C@H](O)[C@@H](C)O1,41.5% (inactive)
2,CC(=O)OC(c1ccccc1)C1CCOC1=O (configuration not stated),78.1% (inactive)
3,C=CCN1C(=O)c2cccc3c(N4CCOCC4)ccc(c23)C1=O,-1.11% (active)
4,O=C(CCSc1nnc2n(Cc3ccccc3)c(=O)c3c4c(sc3n12)CCCC4)N1CCN(c2ccccc2)CC1,104% (inactive)
5,CC1=CCC(OC(=O)C(C)(C)CC(O)(C(C)O)C(O)C2(C)C=CC(Cc3ccc(C(C)C)cc3)(C(C)C)CC2)(C(C)C)CC1 (configuration not stated),91.2% (inactive)
6,c1ccc(CCNc2c3ccccc3nc3ccccc23)cc1,39.8% (inactive)
7,CCCCNc1nnc2n(Cc3ccccc3)c(=O)c3c4c(sc3n12)CCCC4,33.2% (inactive)
8,COc1ccc2cc(-c3ccnc4c(N=Nc5ccc(Cl)cc5)c(N)nn34)ccc2c1,95.6% (inactive)
